This passage reports growth results from PubChem BioAssay (NCI).

Several values for one entry are separate records, joined by “and”; a condition that tells them apart may be missing. Equal values may be shown once. Compounds without any hit were thinned out: in the full panel of roughly 83,000, 20% have a hit.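 Percent growth is the endpoint: 0 to 100 indicates growth inhibition (40 means 60% inhibition), 0 means no net growth, and negative values indicate cell death.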 Activity calls are given as the source filed them.

This assay has as its system SK-MEL-5 melanoma. Briefly: NCI-60 one-dose screen, 48 h (100 = growth as untreated, 0 = no growth, -100 = all killed). The conditions noted are these: 10 µM. As for the experimental part:
Growth inhibition of the SK-MEL-5 human tumor cell line is measured as a screen for anti-cancer activity. Cells are grown in 96 well plates and exposed to the test compound for 48 hours. Compounds are tested at a single concentration, which is 10^-5 M for most compounds. The reported endpoint is percent growth (GI% or GIPRCNT), where numbers from 0 - 100% represent growth inhibition, and numbers from -100% - 0 represent cell death. For example, a value of 40 represents 60% growth inhibition. A value of 0 means no net growth occurred over the course of the experiment. A value of -40 indicates 40% of cells at the beginning of the experiment died by the end of the experiment. A value of -100 means all cells are dead at the end of the experiment.
NCI-60 Human Tumor Cell Lines Screen was performed using the standard one-dose NCI protocol, which is described in more detail at https://dtp.cancer.gov/discovery_development/nci-60/default.htm.
Compounds with GIPRCNT values below 10 were considered active. Activity score was based on GIPRCNT using the following formula: […]
Score is 0 for GIPRCNT values of 100 or above, 50 for GIPRCNT values of 0, and 100 for GIPRCNT values of -100.
Take `COC(=O)[C@H]1[C@@H](O)[C@@]2(O)c3c(OC)cc(OC)cc3O[C@@]2(c2ccc(OC)cc2)[C@@H]1c1ccccc1`: the growth is -55.8% (active).

Regarding `C=C1[C@@H](C)C2[C@H](Cc3ccccc3)NC(=O)[C@]23[C@H](OC(C)=O)/C=C/[C@@](C)(O)C(=O)[C@@H](C)C/C=C/[C@H]3[C@@H]1O` (some centres undefined), the growth is 33.5% (inactive).

Consider `C/C=C/CC(C)C(O)[C@H](NC(=O)[C@@H]1CCCN1C(=O)C(C)(C)NC(=O)CCCCCCCCC)C(=O)N[C@@](C)(CC)C(=O)N[C@@H](CCC(N)=O)C(=O)N[C@H](CCC(N)=O)C(=O)NC(C)(C)C(=O)NC(C)(C)C(=O)N[C@@H](CCC(N)=O)C(=O)N[C@H](CC(C)C)C(=O)N[C@H](CO)CC(C)C` (some centres undefined), for which the growth is -54.6% (active) and 12.6% (inactive).

For the compound `CC1=C(CN(O)C(N)=O)C2=C(C)C3(CC3)[C@](C)(O)C(=O)C2=C1`, the growth is 85.8% (inactive).

Regarding `O=C(CCCc1ccc(N(CCCl)CCCl)cc1)OCc1ccccc1`, the growth is 93.7% (inactive).

For the compound `CC1=C(CCC=NNC(N)=O)C2=C(C)C3(CC3)[C@@](C)(O)C(=O)C2=C1`, the growth was -80.6% (active).

For the compound `C/C=C/CC(C)C(O)[C@H](NC(=O)[C@@H]1CCCN1C(=O)C(C)(C)NC(=O)CCCCCCC)C(=O)N[C@@](C)(CC)C(=O)N[C@@H](CCC(N)=O)C(=O)N[C@H](CCC(N)=O)C(=O)NC(C)(C)C(=O)NC(C)(C)C(=O)N[C@@H](CCC(N)=O)C(=O)N[C@H](CC(C)C)C(=O)N[C@H](CO)CC(C)C` (some centres undefined), the growth was 100% (inactive) and -65.7% (active).

`CC(C)(O)/C=C/C(=O)[C@](C)(O)[C@H]1[C@H](O)C[C@@]2(C)[C@H]3CC=C4[C@@H](C[C@H](O)C(=O)C4(C)C)[C@]3(C)C(=O)C[C@]12C`: the growth was 1.6% (active).

Regarding `CC(C)=CCc1c2c(c(O)c3c1O[C@]14C(=C[C@@H]5C[C@H]1C(C)(C)O[C@@]4(C/C=C(/C)C(=O)O)C5=O)C3=O)C=CC(C)(C)O2`, the growth was -98.9% (active).

For `NC1CCc2cc(O)c(O)cc2C1` (centres undefined), the growth is 87.4% (inactive).

With `CCC(C)[C@H]1C(=O)O[C@H](C(C)C)C(=O)N(C)[C@@H](C(C)C)C(=O)O[C@H](C(C)C)C(=O)N(C)[C@@H](C(C)C)C(=O)O[C@H](C(C)C)C(=O)N1C` (some centres undefined), the growth was -33.5% (active).

`CC(=O)O[C@@H]1C[C@H]2O[C@@H]3C=C(C)CC[C@]3(C)[C@]1(C)[C@]21CO1`: the growth was -50.9% (active).

With `CC(=O)O[C@@H]1[C@@H]2O[C@H]2[C@@](C)(O)C(=O)[C@@H](C)C/C=C/[C@H]2[C@@H]3O[C@]3(C)[C@@H](C)C3[C@H](Cc4ccccc4)NC(=O)[C@@]312` (some centres undefined), the growth was 71% (inactive).

Consider `C[C@@H]1CCC/C=C/[C@H]2C[C@@H](O)C[C@@H]2[C@@H](O)/C=C/C(=O)O1`, for which the growth was -92.8% (active).

Turning to `CC1=C[C@H]2O[C@@H]3C[C@H]4OC(=O)/C=C\C=C\[C@H]([C@@H](C)O)OCC[C@@H](C)[C@H](O)C(=O)OC[C@@]2(CC1)[C@]4(C)[C@]31CO1`, the growth is -90.2% (active).

Regarding `C[C@@H]1C[C@H]2C(=O)O[C@@H](C)C(NC(=O)[C@H](Cc3cc(F)cc(F)c3)NC(=O)Nc3ccc(OS(=O)(=O)F)cc3)C(=O)N3CCC[C@H]3C(=O)N3CCO[C@H](C)[C@H]3C(=O)N[C@@H](CO)C(=O)N2C1` (some centres undefined), the growth was -6.32% (active).

With `CN(CCF)/N=N/c1nc[nH]c1C(N)=O`, the growth was 74.6% (inactive).

As to `CC1=C2C(=C[C@@](C)(C=O)[C@@H]2O)C(=O)[C@](C)(O)C12CC2`, the growth is -79.5% (active).

On to `COc1cc2c(O[C@@H]3OC[C@H](O)[C@H](O)[C@H]3O)c3c(c(-c4ccc5c(c4)OCO5)c2cc1OC)C(=O)OC3`, for which the growth was -93.4% (active).

On to `CC1=C2C(=C[C@@](C)(COS(C)(=O)=O)[C@@H]2O)C(=O)[C@](C)(O)C12CC2`, for which the growth was -18% (active).

As to `CC1=C2C(=C[C@@](C)(COC(=O)c3ccc(S(=O)(=O)F)cc3)[C@@H]2O)C(=O)[C@](C)(O)C12CC2`, the growth was -82.5% (active).

Consider `COc1cc(C)c(-c2ccc(OC)c(=O)cc2C)c(OC)c1OC`, for which the growth is 21.7% (inactive) and 99.7% (inactive).

Consider `COc1cc2c(cc1OC)[C@@H]1N(CC2)C(=O)c2ccccc2[C@@]1(C)C(=O)O`, for which the growth is 101% (inactive).

For `Cc1ccc(CNc2nc3ccc(OC/C(=C/F)CN)cc3o2)cn1`, the growth was 98% (inactive).

With `COc1cc(OC)c(S(=O)(=O)N(CCCl)CCCl)cc1C(=O)/C=C/c1ccc(Cl)cc1`, the growth is 87.1% (inactive).

Consider `C/C=C\C(=O)O[C@@H]1CC2O[C@@H]3C=C(C)C(=O)C[C@]3(C)[C@]1(C)[C@]21CO1`, for which the growth is -57% (active).

Consider `N#Cc1c(-n2c(Br)c(Br)c3cc(Br)ccc32)[nH]c2c(Br)cc(Br)cc12`, for which the growth is -76.8% (active).

For `CC1=C(CN(O)C(N)=O)C2=C(C)C3(CC3)[C@@](C)(O)C(=O)C2=C1`, the growth is -61.6% (active).

Regarding `CC1=C2C(=O)[C@](C)(CO)C=C2C(=O)[C@](C)(O)C12CC2`, the growth is 24.2% (inactive).

Regarding `CC1=C[C@H]2O[C@@H]3C[C@H]4OC(=O)/C=C\C=C\[C@H]([C@@H](C)O)OCC/C(C)=C/C(=O)OC[C@@]2(CC1)[C@]4(C)[C@]31CO1`, the growth was -89.2% (active).

With `COc1cccc2c1cc([N+](=O)[O-])c1c(C(=O)O)cc3c(c12)OCO3`, the growth is 102% (inactive).

Regarding `N#Cc1nc(-c2ccccc2)oc1N1CCC(S(=O)(=O)F)CC1`, the growth was 96.3% (inactive).

Regarding `CC1=C[C@H]2O[C@@H]3C[C@@H](O)[C@](C)([C@@]2(C)CC1)[C@@]31CO1`, the growth was 12.1% (inactive).

On to `CN1C(=O)[C@]23SSC1(C)C(=O)N2[C@H]1Nc2ccccc2C1([C@@]12c4ccccc4N[C@@H]1N1C(=O)C4(C)SS[C@]1(C(=O)N4C)[C@H]2O)[C@@H]3O` (some centres undefined), for which the growth is -99% (active).

Take `C/C=C/CC(C)C(O)[C@H](NC(=O)[C@@H]1CCCN1C(=O)C(C)(C)NC(=O)CCCCCCCCC)C(=O)NC(C)(C)C(=O)N[C@@H](CCC(N)=O)C(=O)N[C@H](CCC(N)=O)C(=O)NC(C)(C)C(=O)NC(C)(C)C(=O)N[C@@H](CCC(N)=O)C(=O)N[C@H](CC(C)C)C(=O)N[C@H](CO)CC(C)C` (some centres undefined): the growth was -93.3% (active) and -92.8% (active).

As to `COC1[C@@H]2C[C@H]3C(C)(C)O[C@@](C/C=C(/C)C(=O)O)(C2=O)[C@]32Oc3c(CC=C(C)C)c4c(c(O)c3C(=O)[C@H]12)C=CC(C)(C)O4` (some centres undefined), the growth is -98.4% (active).

For `CCCCCCCCCC(=O)N[C@@](C)(CC)C(=O)N1CCC[C@H]1C(=O)N[C@@H](CC(C)C)C(=O)N[C@@](C)(CC)C(=O)N[C@@H](CCC(N)=O)C(=O)N[C@H](CCC(N)=O)C(=O)NC(C)(C)C(=O)NC(C)(C)C(=O)N[C@@H](CCC(N)=O)C(=O)N[C@H](CC(C)C)C(=O)N[C@H](CO)CC(C)C`, the growth is -94.2% (active) and -97.9% (active).

For the compound `C/C=C/CC(C)C(O)[C@H](NC(=O)[C@@H]1CCCN1C(=O)C(C)(C)NC(=O)CCCCCCCCC)C(=O)N[C@@](C)(CC)C(=O)N[C@@H](CCC(N)=O)C(=O)N[C@H](CCC(N)=O)C(=O)NC(C)(C)C(=O)N[C@@](C)(CC)C(=O)N[C@@H](CCC(N)=O)C(=O)N[C@H](CC(C)C)C(=O)N[C@H](CO)CC(C)C` (some centres undefined), the growth is 99.9% (inactive) and -90.2% (active).

As to `CC1=C2C(=C[C@@](C)(COC(=O)c3ccc(S(=O)(=O)F)cc3)[C@@H]2OC(=O)c2ccc(S(=O)(=O)F)cc2)C(=O)[C@](C)(O)C12CC2`, the growth is -96.9% (active).
